Many of the other results were omitted from the sample, so hits are more common in it than they were.
Pf Dd2 growth – Plasmodium falciparum Dd2 growth inhibition; Potency, µM (doses to about 28.9 µM), for inactives: at the highest dose activity, negative = inhibition, actives largely listed as inhibitors; actives 4.3% (n = 120,000); P. falciparum Dd2 growth, SYBR Green, 72 h; AID 1347417; active = well fitted inhibition curve with a large enough effect;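 also: plate controls were DMSO vehicle for no effect and reference drug for full effect; nearly all actives have a fitted effect of over 65% in size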
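Readout: SYBR Green fluorescence, 485 nm excitation, 535 nm emission, after ~16 h lysis at 37C. Before that, Dd2-infected red cells (2.5% hematocrit) grew 72 h with compound, 29 uM top final concentration.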
* marks the source's active call; other numbers are inactive results; i = inactive; [ ] = remark or other dose. Potency is read from the fitted curve at half-maximal effect.

SMILES | Pf Dd2 growth
CNc1ncccc1C(=O)N1CCC(O)(c2ccc(C)cn2)CC1 | -4%
Cc1ccccc1CSc1nc2cc(C(=O)NC3CCCC3)ccc2c(=O)n1Cc1ccccc1 | i
O=C(O)CCc1cc2n(n1)CCN(C(=O)c1ccccc1-n1cccc1)C2 | -4%
CN(C)c1ccc(CN2CCC(N3CCOCC3=O)CC2)cc1 | 23%
CC(C)(C)c1ccc(C(=O)N2CCC(c3nc(C4CCOC4)no3)CC2)cc1 (centres undefined) | -14%
CC(=O)NC[C@H]1OC[C@@H](N(Cc2cccc(C#N)c2)Cc2cccc(C#N)c2)[C@@H]1O | i
CC1(C)[C@H](Cc2cc(CCO)on2)C[C@@H]1NCc1ccccc1O | i
O=C(C1CC1)N1CCC(c2noc(-c3ccccn3)n2)C1 (centres undefined) | i[5.79 µM]
Cc1ccc(CNC(=O)NCC23CCC=C2N(C)C(=O)CC3)cc1 (centres undefined) | -2%
Cc1ccc(C)c(Cn2c(=O)n(Cc3ccc(C(=O)NC4CCN(Cc5ccccc5)CC4)cc3)c(=O)c3ccccc32)c1 | -3%
Cc1cccc(CC(=O)N2C[C@@H](CN3CCCN(C)CC3)[C@@H](CO)C2)c1 | 0%
O=C(c1ccc(Cl)cc1)N1CC2(CCCN2Cc2ccc(C(F)(F)F)cc2)Cc2ccccc21 (centres undefined) | 10µM*
CNC(=O)CCn1ncc2cc(OC3CCc4cccc(-c5cccc(F)c5)c43)ccc21 (centres undefined) | i
CC(C)NC[C@H]1O[C@@H]2C[C@@H](CC(=O)NCc3nccn3C)O[C@@H]2[C@@H]1O | i
O=[S+]([O-])(Nc1ccccc1)c1ccc2c(c1)OCCN(Cc1cncnc1)C2 | i
O=C(Nc1ccc2oc(-c3cccc4c(Br)cccc34)nc2c1)c1cccc(Cl)c1 | i
Oc1ccc(-c2cc3c(cn2)CN(Cc2ccccc2)CCN3)cc1F | 4µM*
Cc1ccc(-c2nnc([C@H]3CCN(c4nccc(C(F)(F)F)n4)C3)o2)cc1 | -12%[44.1 µM]
COc1ccccc1-c1ccc(NC(C)c2cn(C)nc2C)nn1 (centres undefined) | -7%
CN1CCN(Cc2cn3c(=O)n(C)cc(-c4cccc(N(C)C)c4)c3n2)CC1 | -4%[44.1 µM]
COc1cc(NC(=O)C2CCN(c3nnc(C)c4c(C)n(-c5ccccc5)nc34)CC2)cc(OC)c1 | -16%
O=C(c1ccsc1)N1CCC2(CC1)CC(N(Cc1ccccc1)C1CC1)CCO2 (centres undefined) | -28%
CC(C)C(=O)N1CCC(Oc2ncccc2C(=O)N(C)C)C1 (centres undefined) | 31%
Cc1ccccc1-c1nn(-c2ccc(F)cc2F)cc1CN1CCC(O)CC1 | 11µM*
O=C(Nc1ccc(F)cc1)Nc1cccc(-c2ccc(N3CCOCC3)nn2)c1 | i
SMILES | Pf Dd2 growth
COC(=O)c1nnn(-c2cccc(C)c2)c1C(=O)OC | 6%
CC(C)OCCCNC(=O)c1cc(C2CC2)nc2onc(C3CCNC3)c12 (centres undefined) | 19%
C[C@H](C(=O)N1Cc2ccccc2CC2(CCN(CC3CCNCC3)CC2)C1)c1ccccc1 | 11%
COc1cccc(C(=O)N2C(C(=O)NCC(C)C)COC23CCN(C(=O)c2cccc(F)c2)CC3)c1 (centres undefined) | i
N=c1n(CCN2CCCCC2)c2ccccc2n1CC(O)COc1ccc(Cl)cc1Cl (centres undefined) | 1µM*
CCC(C(=O)N1CCN(c2ccccc2)CC1)n1c(C)c2cnn(-c3ccccc3)c(=O)c2c1C (centres undefined) | 11µM*
O=C(c1ccccc1OC1CCN(C2Cc3ccccc3C2)CC1)N1CCCCC1 | -18%
C=Cc1ccc(Cn2c(C(=O)O)c(CNCCc3ccco3)c3ccc(C)cc32)cc1 | -22%
COc1ccc(-c2c3c(nc4sc(C(=O)Nc5ccc(F)cc5)c(N)c24)CC(C)(C)CC3=O)cc1 | 0.56µM*
NC(=O)c1cc2c(nc1CC1CC(=O)N(c3ccccc3)C1)CCC2 (centres undefined) | 0%
Cc1ccn(CC(=O)N2C[C@@H](CO)[C@H](c3nc(C4CC4)no3)C2)n1 | 25%
Cc1nnc(CN(C)Cc2ccccc2OCC(O)CN2CCSCC2)o1 (centres undefined) | -22%
N[C@H]1CN(C(=O)c2ccccc2Oc2ccccc2)C[C@@H]1C1CC1 | 6.3µM*
CCOC(=O)N1CCc2c(sc3c2c(=O)n(Cc2ccccc2)c(=O)n3CC(=O)Nc2ccc(F)cc2)C1 | -20%
CO[C@H]1[C@H](NC(=O)c2cc3ccccc3n2C)c2ccccc2C12CCNCC2 | 7.9µM*
COc1cccc(CNC(=O)[C@@H]2C[C@@H](O)CN2C2CCN(C(=O)Cc3ccc(Cl)cc3)CC2)c1 | 13µM*
CN(C)c1ccc(CCNC(=O)[C@H]2CNC[C@H](C(=O)N3CCCC3)C2)cc1 | 0%
C=CCNC(=O)N[C@H]1C[C@@H](C(=O)N[C@H](Cc2ccccc2)C(N)=O)N(C(=O)CSC)C1 | 46%

Bioassay records as filed in PubChem BioAssay.
